LDHA block: inhibitors of human lactate dehydrogenase A | P00338 | purified LDHA, NADH/diaphorase-resazurin fluorescence; active compounds read low | activity change, % (values are at about 110 or 230 µM) | 0.15% of 480,000 active | AID 1347041; in the data active = activity change below about -30%; inconclusive = mostly about -25% to -30%;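 also: plate controls were DMSO wells for no effect and wells without enzyme for full effect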
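Enzyme activity of human lactate dehydrogenase 5 (2 nM; 0.06 mM NADH, 0.2 mM pyruvate, 5 min, RT) is measured via a resazurin/diaphorase fluorescence readout of residual NADH.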
IL1B secr inh: inflammasome signaling inhibition, IL-1 beta readout | THP-1 LPS/ATP IL-1B secretion, AlphaLISA, 16 h; active compounds read low | activity change, % at 57.5 µM | 4.7% of 360,000 active | AID 743279; in the data active = activity change below about -50%; inconclusive = mostly about -30% to -49%
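Secreted IL-1B measured by AlphaLISA bead assay after 16 h compound exposure of THP-1 cells; compounds (final up to 57.5 uM) added 1 h before LPS (250 ng/mL) and ATP (1.25 mM) stimulation; lower signal means less secretion.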
DT40 TDP1 CPT: DT40-hTDP1 cell growth loss with CPT; chicken DT40 Tdp1-/-;hTDP1 cells + 20 nM CPT, ATP luminescence, 48 h; Potency, µM (titrated, usually from 46.2 µM), for inactives: at the top dose activity change, negative = growth inhibition, usual class: inhibitors; 12% of 420,000 active; AID 686979; also: potency is read from the fitted curve at half-maximal effect; nearly all actives have a fitted effect of over 55% in size
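Chicken DT40 Tdp1-/- cells complemented with human TDP1, 400 cells/well, exposed to compounds plus 20 nM camptothecin for at least 48 h at 37 C; viability read as ATP content by CellTiter-Glo luminescence.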
VP16 counter: counter-screen for ROR gamma inhibitors: Gal4-VP16 reporter; Drosophila S2 Gal4-VP16 UAS-luciferase, luminescence, 20 h; Potency, µM (doses to about 53.6 µM), inactives show at the highest dose activity, negative = inhibition, hits mostly inhibitors; 3.5% of 310,000 active; AID 2546;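 also: Gal4-VP16 expression switched on by copper sulfate through the metallothionein promoter; potency is read from the fitted curve at half-maximal effect; nearly all actives have a fitted effect of over 50% in size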
TDP1 cell noCPT: qHTS for Inhibitors of human tyrosyl-DNA phosphodiesterase 1 (TDP1): qHTS in cells in absence of CPT | DT40 Tdp1-/- hTDP1 cells, no CPT, ATP luminescence, 48 h | Potency, µM (doses to about 46.2 µM), without a hit: at the top dose activity change, negative = growth inhibition, usual class: inhibitors | 15% of 420,000 active | AID 686978, 2013; also: potency is read from the fitted curve at half-maximal effect; nearly all actives have a fitted effect of over 55% in size
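A cellular qHTS used chicken DT40 cells lacking endogenous Tdp1 but carrying stably transfected human TDP1. Compounds were applied without camptothecin, and cell growth kinetics were judged by ATP-dependent luminescence after ≥48 hr.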
RORgamma inh: inhibitors of mouse ROR gamma transcriptional activity. 5.4% of 310,000 active. Potency, µM (series often up to 53.6 µM), for the others: at the top dose activity change, negative = inhibition, hits mostly inhibitors. AID 2551. Drosophila S2 Gal4-RORgamma UAS-luciferase reporter, 20 h; also: potency is read from the fitted curve at half-maximal effect; nearly all actives have a fitted effect of over 60% in size
Target sequence (P51450 whole entry, looked up, the tested form may be a part): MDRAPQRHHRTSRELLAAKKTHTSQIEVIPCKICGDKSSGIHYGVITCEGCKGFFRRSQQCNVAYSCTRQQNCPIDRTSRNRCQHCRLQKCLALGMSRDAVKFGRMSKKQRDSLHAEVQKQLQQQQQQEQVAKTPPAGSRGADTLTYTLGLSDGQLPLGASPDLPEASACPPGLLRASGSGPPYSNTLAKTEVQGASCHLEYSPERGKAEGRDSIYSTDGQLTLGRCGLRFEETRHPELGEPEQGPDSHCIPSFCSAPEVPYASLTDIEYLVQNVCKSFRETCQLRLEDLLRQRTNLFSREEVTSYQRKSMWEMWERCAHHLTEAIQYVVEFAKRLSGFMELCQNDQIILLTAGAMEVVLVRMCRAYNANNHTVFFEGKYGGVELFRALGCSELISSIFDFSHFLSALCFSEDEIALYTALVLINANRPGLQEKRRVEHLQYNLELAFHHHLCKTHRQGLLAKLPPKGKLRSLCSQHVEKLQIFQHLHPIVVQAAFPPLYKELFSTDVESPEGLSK
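Read-out: Photinus luciferase luminescence; inhibitors lower reporter signal. Insect Schneider cells with Gal4-ROR gamma fusion under metallothionein promoter, UAS reporter; 700 uM final copper sulfate induction, 20 hr, ambient temperature.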
* hit, by the source's call; ? = inconclusive; / = not tested or not shown. Compounds with a hit are over-represented: about 18% of the library has one in this group of screens. Unless noted, calls follow the shape of the dose curve; as a rule, active = well fitted curve in the direction sought with a large enough effect; inconclusive = small, poorly fitted or top-dose-only effect, or another doubt; inactive = no such curve, though single readings can be large; an effect the other way counts as inactive or inconclusive. Unless noted, % is scaled to controls: 0 for no effect and ±100 for the full control effect.

SMILES	LDHA block	IL1B secr inh	DT40 TDP1 CPT	VP16 counter	TDP1 cell noCPT	RORgamma inh
O=C(CN1CCN(c2ccc([N+](=O)[O-])c3cnccc23)CC1)Nc1ccc(OC(F)(F)F)cc1	36	/	/	/	/	/
CC(=O)c1sc(-c2ccc(Br)cc2)nc1C	-16	/	/	/	/	/
COc1cc(S(=O)(=O)Nc2ccc(C)cc2)ccc1N=Cc1c(C)[nH]n(-c2ccc(C)cc2)c1=O	-4	-7	-23%	-10%	13µM*	-1%
Cc1cc(NC(=O)CCCN2C(=O)/C(=C/c3ccccc3Cl)SC2=S)no1	-6	0	?	-1%	?	-21%
COCCNC(=O)c1c(N)n(CCC2=CCCCC2)c2nc3ccccc3nc12	7	-72*	?	-9%	26µM*	12%
COc1ccccc1N1CCN(C(=O)C(C)Sc2nc(Cl)nc3nc[nH]c23)CC1 (stereo unspecified)	-4	/	/	/	/	/
CNC(=S)N1N=C(c2ccc(OC)cc2)CC1c1ccc(N(C)C)cc1 (stereo unspecified)	1	-26	?	?	?	13µM*
CCN1CCN(c2ccc(S(=O)(=O)N(CC)CC)cc2NC(=O)c2ccc(F)cc2)CC1	5	/	/	/	/	/
COc1ccc(S(=O)(=O)NCC(c2ccco2)N2CCOCC2)cc1C (stereo unspecified)	-7	/	-15%	/	-10%	/
CC1(NC(=O)CCc2ccccc2)CCN(CCCc2ccccc2)C1=O (stereo unspecified)	-4	24	15µM*	/	?	/
CCOc1ccc(Nc2c(S(=O)(=O)c3ccccc3)cnc3ccc(F)cc23)cc1	3	/	?	/	?	/
CC(=O)Oc1ccccc1Cn1c(C)c(C(=O)NCc2cccc([N+](=O)[O-])c2)sc1=O	-10	-24	?	/	21µM*	/
C/C(=N\Nc1ccc2nncn2n1)c1ccccn1	-3	89	2.3µM*	?	4.6µM*	8.9µM*
N#CC1(Cc2ccc([N+](=O)[O-])cc2)c2ccccc2C=CN1C(=O)c1ccccc1 (stereo unspecified)	-4	-20	?	-4%	15µM*	-8%
Cc1nn(C)c(C)c1CCC(=O)N1CCCC(C(=O)c2cccc(OC(C)C)c2)C1 (stereo unspecified)	-4	1	18µM*	?	?	-1%
O=C(c1ccc(F)cc1)N1CCC(C(=O)N(Cc2ccccc2)c2ccccc2)CC1	-5	-2	23µM*	/	18µM*	/
Cc1ccc(-c2csc3ncnc(SCc4ccc(C(=O)O)cc4)c23)cc1	-8	2	-13%	4.5µM*	0%	2.8µM*
CCCCCCNC(=O)CC#N	2	/	/	/	/	/
CCc1c(C(=O)N(C)Cc2nc3ccsc3c(=O)[nH]2)cnn1-c1cccc(Cl)c1	1	/	/	/	/	/
COc1ccc(S(=O)(=O)Nc2nc3ccccc3nc2Nc2ccc(OC)cc2OC)cc1	-6	/	/	/	/	/
Cc1nc2nc(N)c(C#N)cn2n1	3	/	/	/	/	/
CC1(Cc2ccccc2OC(F)(F)F)C(=O)Nc2c(Cl)ccc(Cl)c21 (stereo unspecified)	-1	22	16µM*	/	23µM*	/
COc1cc(-c2cc(C(=O)O)c3ccccc3n2)cc(OC)c1OC	6	/	/	/	/	/
CCOc1ccc(-c2nc(CCl)cs2)cc1	-2	-2	10µM*	?	?	?
CCSc1cc(C)nc2c(-c3ccccc3)c(C)nn12	-6	-14	-8%	19%	-16%	0%
CC(=O)N1CCN(S(=O)(=O)c2cccc(C(=O)Nc3nc4c(s3)CCCC4)c2)CC1	-1	-25	?	16%	?	10%
O=C(O)CCCC(=O)Nc1cccc(C(=O)N2CCCCC2)c1	2	/	/	/	/	/
CCOC(=O)c1cccc(NC(=O)CCCn2c(=O)c3cccn3c3cccnc32)c1	-1	-9	?	1%	-21%	-3%

Assay outcomes deposited in PubChem by National Center for Advancing Translational Sciences (NCATS).
